Measured values from PubChem BioAssay (EPA / NIEHS).
“And” between values parts separate entries of the source, which are not always exact repeats. Identical values can stand only once. Records with an inconclusive call do not appear. A structure can be active in one record and inactive in another. The source made the active and inactive calls. The calls were made as follows: active = hit-call score of the fitted dose curve at least 0.9, where 1 is the maximum; inconclusive = response in the unintended direction; inactive = score below 0.9.

How the values were obtained:
[1] = ATG_XTT_Cytotoxicity: Cytotoxicity Assessment in the Attagene TRANS-FACTORIAL HepG2 Assay (AID 2283584);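 as to AC50: cells exposed to compound for 24 h before reading; active means loss of viability signal versus DMSO baseline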
Outline: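 HepG2 human liver cells, transiently transfected with multiple GAL4-UAS reporter units, were dosed and read at 24 h by XTT as cell number. Loss of signal was fitted relative to DMSO negative control baseline.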

[2] = TOX21_p53_BLA_p2_viability: Viability Assessment in the Tox21 HCT-116 p53 Agonism Beta-lactamase Assay, Phase 2 (AID 2283591);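 also: compound exposure lasted 16 h at 37 °C; actives lower the ATP signal meaning cytotoxicity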
Outline: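 HCT-116 p53-bla cells (4000/well) rested 5 h at 37C, then received compounds in DMSO (217-fold dilution) for 16 h at 37C, 5% CO2. After the CCF4 read, CellTiter-Glo was added; ATP luminescence was read after 30 min at room temperature.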

[3] = TOX21_p53_BLA_p3_viability: Viability Assessment in the Tox21 HCT-116 p53 Agonism Beta-lactamase Assay, Phase 3 (AID 2283593);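 also: cells exposed to compound for 16 h before reading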
Outline: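 HCT-116 cells (4000/well) rested 5 h at 37C, then got DMSO compounds by pin tool (217-fold dilution) for 16 h at 37C, 5% CO2. After the bla read, CellTiter-Glo was added and luminescence read at 30 min, room temperature.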

[4] = biological target: Cellular tumor antigen p53 (Homo sapiens) (UniProt P04637); experiment: TOX21_p53_BLA_p3_ratio: Tox21 HCT-116 p53 Agonism Beta-lactamase Assay, Ratio, Phase 3 (AID 2283596)
Cellular tumor antigen p53 (Homo sapiens), sequence (P04637 whole entry, looked up): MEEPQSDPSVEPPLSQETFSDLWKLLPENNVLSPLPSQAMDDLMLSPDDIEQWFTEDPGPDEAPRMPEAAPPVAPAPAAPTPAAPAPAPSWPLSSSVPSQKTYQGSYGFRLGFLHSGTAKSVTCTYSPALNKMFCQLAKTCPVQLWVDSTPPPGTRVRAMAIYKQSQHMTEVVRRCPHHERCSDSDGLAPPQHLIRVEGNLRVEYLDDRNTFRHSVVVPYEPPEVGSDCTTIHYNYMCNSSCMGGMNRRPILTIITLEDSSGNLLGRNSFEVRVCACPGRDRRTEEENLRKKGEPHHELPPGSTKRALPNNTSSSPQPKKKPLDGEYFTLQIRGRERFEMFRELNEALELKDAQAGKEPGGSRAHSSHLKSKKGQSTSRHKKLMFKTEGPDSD
Outline: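 Cells were seeded at 4000/well, rested 5 h at 37C, then dosed with DMSO compound solutions (217-fold dilution) for 16 h. CCF4-AM substrate was loaded for 2 h at room temperature, and the 460/530 nm emission ratio was fitted for gain of signal versus DMSO.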

[5] = TOX21_p53_BLA_p4_viability: Viability Assessment in the Tox21 HCT-116 p53 Agonism Beta-lactamase Assay, Phase 4 (AID 2283597);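 also: hits lower the luminescence signal meaning cytotoxicity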
Outline: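 Cytotoxicity was inferred from loss of CellTiter-Glo luminescence. HCT116 cells had been dosed with compounds after 5 h plating, incubated 16 h at 37C and 5% CO2, and exposed to the CCF4-AM substrate for 2 h.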

[6] = biological target: Cellular tumor antigen p53 (Homo sapiens) (UniProt P04637); experiment: TOX21_p53_BLA_p5_ratio: Tox21 HCT-116 p53 Agonism Beta-lactamase Assay, Ratio, Phase 5 (AID 2283599)
Outline: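 HCT-116 cells carrying a p53-inducible beta-lactamase reporter were seeded at 4000 cells/well and dosed after 5 h with compound in DMSO (217-fold dilution). After 16 h at 37C, CCF4-AM substrate was added for 2 h, and the 460/530 nm emission ratio was scored as gain-of-signal versus DMSO.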

[7] = biological target: Cellular tumor antigen p53 (Homo sapiens) (UniProt P04637); experiment: TOX21_p53_BLA_p2_ratio: Tox21 HCT-116 p53 Agonism Beta-lactamase Assay, Ratio, Phase 2 (AID 2283592)
Outline: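 Ratio endpoint: beta-lactamase cleavage of CCF4-AM, blue (460 nm) over green (530 nm). HCT116 reporter line; 16 h treatment, 37C; substrate 2 h RT.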

[8] = TOX21_p53_BLA_p5_viability: Viability Assessment in the Tox21 HCT-116 p53 Agonism Beta-lactamase Assay, Phase 5 (AID 2283600)
Outline: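 Luciferase-coupled ATP quantitation of cells treated for 16 h (37C, 5% CO2) with test chemicals delivered in DMSO via a 217-fold dilution; 4000 cells/well; reagent incubated 30 min at room temperature before luminescence reading.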

[9] = biological target: Cellular tumor antigen p53 (Homo sapiens) (UniProt P04637); experiment: TOX21_p53_BLA_p4_ratio: Tox21 HCT-116 p53 Agonism Beta-lactamase Assay, Ratio, Phase 4 (AID 2283601)
Outline: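 HCT116 cells carrying an inducible beta-lactamase reporter were plated at 4000 cells/well, rested 5 h, then exposed to compounds in DMSO (217-fold dilution) for 16 h at 37C. CCF4-AM substrate was loaded 2 h at room temperature; 460/530 nm emission ratio scored gain-of-signal versus DMSO.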

Measured: AC50

O=C(O)COc1ccc(Cl)cc1
not listed: [7] | [8] | [9]
inactive: all other assays above

CCNc1nc(NCC)nc(SC)n1
not listed: [2] | [9]
inactive: all other assays above

Cc1c([N+](=O)[O-])c(C)c([N+](=O)[O-])c(C(C)(C)C)c1[N+](=O)[O-]
active: [5] 42.5 µM
inactive: [1] | [2] | [6] | [8] | [9]

CC(=Cc1ccccc1)[N+](=O)[O-]
active: [1] 23.6 µM
inactive: [2] | [3] | [6] | [8] | [9]

O=C(CBr)c1ccc(O)cc1
not listed: [2] | [6]
inactive: all other assays above

C=CCc1ccccc1O
not listed: [2] | [5] | [8]
inactive: all other assays above

O=NN1CCOCC1
not listed: [2] | [8]
inactive: all other assays above

CCCCN(CCCCO)N=O
inactive: [1] | [2] | [3] | [5] | [8]

CNC(=O)O/N=C/C(C)(C)S(C)(=O)=O
not listed: [3] | [4] | [9]
inactive: all other assays above

C#C[C@]1(O)CC[C@H]2[C@@H]3CCC4=CC(=O)CC[C@]4(C)[C@H]3CC[C@@]21C
not listed: [2] | [6]
inactive: all other assays above

Cl[C@H]1OCCO[C@@H]1Cl
not listed: [2] | [8]
inactive: all other assays above

Cc1cc(Cl)ccc1OC(C)C(=O)O (configuration not stated)
not listed: [4] | [7]
inactive: all other assays above

O=C1c2ccccc2C(=O)C1C(=O)C(c1ccccc1)c1ccc(Cl)cc1 (configuration not stated)
active: [2] 29.4 µM | [3] 15.9 µM | [5] 37.3 µM
not listed: [7]
inactive: all other assays above

Clc1ccc(C(Cl)(Cl)Cl)cn1
inactive: [1] | [2] | [3] | [5] | [8]

Nc1cccnc1
not listed: [2] | [6]
inactive: all other assays above

Nc1nc(=S)[nH][nH]1
inactive: [1] | [2] | [7] | [6] | [8]

Cc1cc(C(F)(C(F)(F)F)C(F)(F)F)ccc1NC(=O)c1cccc(I)c1C(=O)NC(C)(C)CS(C)(=O)=O
active: [9] 56.9 µM
not listed: [2] | [6]
inactive: all other assays above

O=S1(=O)OC(c2cc(Br)c(O)c(Br)c2)(c2cc(Br)c(O)c(Br)c2)c2ccccc21
active: [3] 8.86 µM | [5] 52.4 µM
inactive: [1] | [2] | [8] | [9]

O=C(CCl)NCO
inactive: [1] | [2] | [7] | [5] | [9]

C=CC(=O)NC(C)(C)CC(C)=O
inactive: [1] | [2] | [4] | [5] | [8]

N#Cc1ccncc1
not listed: [3] | [5]
inactive: all other assays above

CC(C)(C1CCC(O)CC1)C1CCC(O)CC1 (configuration not stated)
inactive: [1] | [7] | [5] | [6]

C=C(C)C(=O)OCC(CC)CCCC (configuration not stated)
not listed: [1] | [6]
inactive: all other assays above

CC(=O)CN(CC(C)=O)N=O
inactive: [1] | [7] | [3] | [5]

CS(=O)(=O)c1ccc(C(=O)C2C(=O)CCCC2=O)c(Cl)c1COCC(F)(F)F
inactive: [1] | [7] | [4] | [8] | [9]

O=C=Nc1ccc(Cl)cc1
not listed: [1] | [6]
inactive: all other assays above

CCCCS(=O)(=O)Cl
inactive: [1] | [4] | [5] | [8]

CC(C)C(C)(N)C#N (configuration not stated)
not listed: [1] | [4] | [8]
inactive: all other assays above

N#Cc1ccc(Cl)cc1
inactive: [1] | [7] | [5] | [8] | [9]

C#CCO
inactive: [7] | [9]

CC(C)(c1ccccc1)c1cc(-n2nc3ccccc3n2)c(O)c(C(C)(C)c2ccccc2)c1
inactive: [2] | [7] | [5] | [9]

Nc1ccc(Br)cc1
not listed: [1]
inactive: all other assays above

C=C(C)[C@@H]1CC=C(C=O)CC1
inactive: [1] | [7] | [3] | [4] | [9]

CCCCOC(=O)COC(=O)c1ccccc1C(=O)OCCCC
inactive: [7] | [5] | [8] | [9]

OCCCCO
not listed: [1] | [3]
inactive: all other assays above

C#CCOC(=O)/C=C(C)/C=C/CC(C)CCCC(C)C (configuration not stated)
inactive: [1] | [3] | [5]

Oc1ccc(Cc2ccc(O)cc2)cc1
inactive: [1] | [7] | [4] | [8]

CC(c1ccc(O)cc1)c1ccc(O)cc1
inactive: [7] | [3] | [4] | [8] | [9]

CCC[CH2][Sn]([Cl])([Cl])[CH2]CCC
active: [2] 552 nM and 2.76 µM | [7] 1.59 µM and 14.3 µM | [3] 2.47 µM and 1.79 µM | [4] 19.6 µM and 20.1 µM | [5] 2.06 µM and 3.45 µM | [6] 15 µM and 20.4 µM | [8] 2.75 µM and 2.86 µM | [9] 3.21 µM and 13.9 µM

CC(C)[N+](=O)[O-]
not listed: [2] | [3]
inactive: all other assays above

O=C(NC(=O)c1c(F)cccc1F)Nc1cc(Cl)c(F)c(Cl)c1F
not listed: [1]
inactive: all other assays above

CCCCC(CC)C(=O)Cl (configuration not stated)
not listed: [1] | [5] | [6]
inactive: all other assays above

CC(C)CP(=S)(S)CC(C)C
inactive: [1] | [4] | [8] | [9]

COCCl
not listed: [2] | [3] | [6]
inactive: all other assays above

Nc1nc(N)nc(Cl)n1
inactive: [7] | [8] | [9]

CC(C=O)Cc1ccc2c(c1)OCO2 (configuration not stated)
not listed: [1]
inactive: all other assays above

O=CCCl
inactive: [1] | [7] | [3] | [4] | [9]

c1ccc2c(c1)Oc1ccccc1O2
inactive: [2] | [7] | [3] | [4] | [5] | [6] | [8]
active: [4] 86.4 µM

O=[N+]([O-])c1cc([As](=O)(O)O)ccc1O
not listed: [1] | [5] | [7]
inactive: all other assays above

O=NN1CCCCCC1
inactive: [2] | [7] | [4] | [9]

OC[P+](CO)(CO)CO
inactive: [7] | [4] | [6] | [9]

CCCSP(=S)(OCC)Oc1ccc(SC)cc1 (configuration not stated)
inactive: [1] | [5] | [6] | [9]

CCCCCCCCBr
inactive: [1] | [7] | [4] | [6] | [8]

Cc1cccc(N=Nc2ccc(N(C)C)cc2)c1
not listed: [1] | [8]
inactive: all other assays above

O=C(Cc1ccccc1)OCCc1ccccc1
inactive: [2] | [7] | [5] | [6] | [8]

CC(C)=CC1C(C(=O)OCc2cccc(Oc3ccccc3)c2)C1(C)C (configuration not stated)
not listed: [1] | [6] | [7]
inactive: all other assays above

c1ccc(-c2cccc(-c3ccccc3)c2)cc1
not listed: [1] | [6]
inactive: all other assays above
